The text below walks through data of PubChem BioAssay (NCATS).

Each structure is given as a SMILES string. Unmarked numbers belong to inactive results. Records with an inconclusive call do not appear. The source made the active and inactive calls. Unless noted, calls come from the whole dose curve; as a rule, active = well fitted curve in either direction with a large enough effect (not every such curve was filed as active); inconclusive = small, poorly fitted or top-dose-only effect, or another doubt; inactive = flat fitted curve, though single readings scatter.

For assay [1], the target named is Lysosomal acid glucosylceramidase (Homo sapiens) (UniProt P04062). Put plainly: Glucocerebrosidase-p2 (AID 348; in the data active = potency below about 10 µM; note: potency is the fitted concentration of half-maximal effect). The following applies: purified GBA, blue fluorogenic substrate, 40 min. The essentials:
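Compounds titrated from 0.6 nM upwards against 0.2 nM enzyme in pH 5.9 citric acid/KH2PO4, taurocholate, tween-20; blue fluorogenic substrate 80 uM, 40 min room temperature, stopped and read Ex 365/Em 440 for AC50.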

Assay [2] is described as follows: AP1 Signaling Pathway (AID 357).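 Note: ME-180 reporter cells stimulated with EGF at its EC50 level; % is set by controls: 0 for no effect and ±100 for the full control effect.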 Conditions: ME-180 AP-1-bla reporter, EGF-induced, beta-lactamase ratio, 5 h; at 7.69 µM (top of the series) unless noted. The gist of the method: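 First, ME-180 AP-1-bla cells were cultured overnight at 37 °C in low-serum Opti-MEM. Next, titrated compounds with EC50 EGF were incubated 5 hours. Finally, CCF4 was added for 2.5 hours and the 460/530 nm ratio recorded.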

Assay [3] has as its target Cytochrome P450 1A2 (Homo sapiens) (UniProt P05177). Put plainly: p450-cyp1a2 (AID 410; calls by dose curve; note: potency is the fitted concentration of half-maximal effect;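 for activity change, negative = inhibition: -100% = full effect of reference inhibitor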). Conditions: recombinant CYP1A2, luciferin-ME demethylation, luminescence; series mostly up to 11.4 µM. The gist of the method: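 Inhibition was calculated relative to 57 uM furafylline (full inhibition). The reaction used human CYP1A2 at 20nM with Luciferin-ME at its Km, 100uM, driven by an NADPH-regenerating system for 60 min at room temperature.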

The nature of assay [4]: NFAT Signaling Pathway (AID 444).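 Note: carbachol stimulus at about its EC50 of 1 µM final; % is set by controls: 0 for no effect and ±100 for the full control effect.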 The following applies: Jurkat NFAT-bla M1, carbachol, beta-lactamase ratio, 5 h; at 7.69 µM (top of the series) unless noted. The essentials:
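Read-out: CCF4 FRET ratio (460 nm/530 nm) after 1 h RT dye loading, used for %activity and AC50 from titration series. Cells: Jurkat NFAT-β-lactamase/M1 line, treated with compound plus 1 uM carbachol for 5 h, 37 °C.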

Assay [5] is described as follows: Stat Signaling Pathway (AID 446).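 Note: ME-180 cervical cancer cells given 40 pM IL-6 alongside compound; SIE-controlled beta-lactamase reporter measured as 460/530 nm FRET emission ratio; % is set by controls: 0 for no effect and ±100 for the full control effect.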 Conditions: ME-180 (cervical carcinoma) SIE beta-lactamase reporter, IL-6 stimulated, 5 h; at 7.69 µM (top of the series) unless noted. The gist of the method: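 IL-6/STAT signaling read in ME-180 cells via an SIE beta-lactamase reporter. Stimulus was 40 pM IL-6 (its AC50) for 5 hrs, so both activation and inhibition register.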
The target in assay [6] is Glucocorticoid receptor (Homo sapiens) (UniProt P04150). Kind of assay: GR-GFP Redistribution (AID 450;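 active = compounds whose dose series gives a full or clear partial fitted curve of increased nuclear translocation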; note: potency is the fitted concentration of half-maximal effect). The following applies: U2OS GR-GFP nuclear translocation, laser cytometry, 2 h.
Assay [7] shares this target. Kind of assay: GR-EFC Redistribution (AID 451; calls by dose curve; note: potency is the fitted concentration of half-maximal effect). The following applies: CHO-K1 GR-EFC translocation, beta-gal luminescence, 2 h. The essentials: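 Translocation of GR-ED fusion to nuclear EA restores b-gal, read by luminescence after 1 h room-temperature detection. Engineered CHO-K1 biosensor cells, 1,000/well, exposed 2 h at 37 C to titrations up to 46 uM final.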
The target of assay [8] is Mitogen-activated protein kinase 10 (Mus musculus) (UniProt Q61831). Put plainly: JNK3 AlphaScreen Assay (AID 530).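 Note: kinase came from lysate of stimulated human HepG2 cells; signal reports phosphorylation of biotinylated GST-cJun 1-79 at Ser73 with 10 µM ATP; % is set by controls: 0 for no effect and ±100 for the full control effect.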 The following applies: JNK3 lysate, c-Jun phosphorylation; series mostly up to 11.4 µM. The essentials:
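Room-temperature AlphaScreen kinase assay; pre-activated HepG2 lysate as JNK3 source, biotin-GST-cJun(1-79) substrate, 10 uM ATP, compound 15 min preincubation.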

For assay [9], the target named is 3',5'-cyclic-AMP phosphodiesterase 4B (Homo sapiens) (UniProt Q07343). Kind of assay: qHTS Assay for Inhibitors of PDE-IV (AID 607; active = well fitted activation curve with a large enough effect in the main read-out, with a control signal flat, not every such curve was filed as active; note: % of control where 0% means no effect). The following applies: HEK293 ACTOne CNG channel cells, membrane potential fluorescence; series mostly up to 22.9 µM. The essentials:
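Live HEK293 cells with a modified cyclic nucleotide-gated (CNG) channel report intracellular cAMP via membrane-potential dye fluorescence (ex 535/em 590 nm). Endogenous PDE-IV was targeted. Compounds were tested at up to 22.9 uM final; RO 20-1724 100 uM served as control.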

Sequence of 3',5'-cyclic-AMP phosphodiesterase 4B (Homo sapiens) (Q07343 whole entry, looked up): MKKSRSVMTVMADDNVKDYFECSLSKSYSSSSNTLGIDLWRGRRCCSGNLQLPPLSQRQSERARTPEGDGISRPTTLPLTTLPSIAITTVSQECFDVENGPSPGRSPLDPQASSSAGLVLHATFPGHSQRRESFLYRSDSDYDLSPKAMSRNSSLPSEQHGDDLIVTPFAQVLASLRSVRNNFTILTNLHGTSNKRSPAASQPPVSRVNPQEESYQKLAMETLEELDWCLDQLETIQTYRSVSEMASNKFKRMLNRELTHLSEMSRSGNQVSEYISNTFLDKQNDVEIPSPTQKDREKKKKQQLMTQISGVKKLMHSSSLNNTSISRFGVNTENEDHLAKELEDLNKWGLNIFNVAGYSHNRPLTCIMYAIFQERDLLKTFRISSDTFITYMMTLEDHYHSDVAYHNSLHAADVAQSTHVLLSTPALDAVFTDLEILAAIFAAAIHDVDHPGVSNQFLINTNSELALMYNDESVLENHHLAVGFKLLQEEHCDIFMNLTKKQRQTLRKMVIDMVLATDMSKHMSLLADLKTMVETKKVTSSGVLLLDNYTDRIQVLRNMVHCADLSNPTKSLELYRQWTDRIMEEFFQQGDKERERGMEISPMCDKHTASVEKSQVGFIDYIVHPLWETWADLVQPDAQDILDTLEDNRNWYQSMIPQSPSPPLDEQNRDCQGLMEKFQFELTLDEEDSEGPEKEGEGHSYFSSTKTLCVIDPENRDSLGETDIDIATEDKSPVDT
Sequence of Glucocorticoid receptor (Homo sapiens) (P04150 whole entry, looked up, the tested form may be a part): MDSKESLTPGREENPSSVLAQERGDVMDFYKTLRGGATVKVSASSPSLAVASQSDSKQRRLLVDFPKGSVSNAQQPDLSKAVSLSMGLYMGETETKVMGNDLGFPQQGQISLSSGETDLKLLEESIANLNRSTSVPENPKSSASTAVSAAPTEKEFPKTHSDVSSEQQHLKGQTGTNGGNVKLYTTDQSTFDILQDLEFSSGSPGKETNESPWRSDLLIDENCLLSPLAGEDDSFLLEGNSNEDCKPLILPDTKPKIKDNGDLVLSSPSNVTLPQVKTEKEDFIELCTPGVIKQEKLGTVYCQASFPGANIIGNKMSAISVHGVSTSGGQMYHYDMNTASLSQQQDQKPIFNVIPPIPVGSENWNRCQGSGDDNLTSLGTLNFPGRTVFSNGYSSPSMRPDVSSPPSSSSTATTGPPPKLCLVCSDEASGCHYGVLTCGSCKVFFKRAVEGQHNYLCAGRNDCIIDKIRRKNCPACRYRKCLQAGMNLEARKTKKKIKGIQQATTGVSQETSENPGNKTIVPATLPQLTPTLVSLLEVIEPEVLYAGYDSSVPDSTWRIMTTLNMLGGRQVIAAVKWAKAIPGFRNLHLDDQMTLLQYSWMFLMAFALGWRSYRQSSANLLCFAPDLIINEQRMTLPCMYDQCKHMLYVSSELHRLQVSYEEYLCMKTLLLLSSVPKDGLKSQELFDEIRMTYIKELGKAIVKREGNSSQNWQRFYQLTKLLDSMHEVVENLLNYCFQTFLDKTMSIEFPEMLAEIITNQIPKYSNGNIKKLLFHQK
Sequence of Cytochrome P450 1A2 (Homo sapiens) (P05177 whole entry, looked up): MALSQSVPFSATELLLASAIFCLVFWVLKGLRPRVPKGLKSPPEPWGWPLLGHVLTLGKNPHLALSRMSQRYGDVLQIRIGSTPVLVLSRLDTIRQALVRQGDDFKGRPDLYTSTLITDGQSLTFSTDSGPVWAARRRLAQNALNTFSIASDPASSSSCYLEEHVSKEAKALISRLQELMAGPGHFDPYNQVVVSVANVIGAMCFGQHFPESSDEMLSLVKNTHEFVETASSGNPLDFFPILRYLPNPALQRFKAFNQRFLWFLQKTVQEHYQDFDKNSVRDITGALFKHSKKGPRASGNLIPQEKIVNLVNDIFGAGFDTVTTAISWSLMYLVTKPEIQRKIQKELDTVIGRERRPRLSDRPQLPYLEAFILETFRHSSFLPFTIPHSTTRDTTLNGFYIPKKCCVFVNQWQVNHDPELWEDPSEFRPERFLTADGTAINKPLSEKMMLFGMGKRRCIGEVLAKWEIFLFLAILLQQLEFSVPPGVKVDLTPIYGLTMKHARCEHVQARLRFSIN
Sequence of Lysosomal acid glucosylceramidase (Homo sapiens) (P04062 whole entry, looked up): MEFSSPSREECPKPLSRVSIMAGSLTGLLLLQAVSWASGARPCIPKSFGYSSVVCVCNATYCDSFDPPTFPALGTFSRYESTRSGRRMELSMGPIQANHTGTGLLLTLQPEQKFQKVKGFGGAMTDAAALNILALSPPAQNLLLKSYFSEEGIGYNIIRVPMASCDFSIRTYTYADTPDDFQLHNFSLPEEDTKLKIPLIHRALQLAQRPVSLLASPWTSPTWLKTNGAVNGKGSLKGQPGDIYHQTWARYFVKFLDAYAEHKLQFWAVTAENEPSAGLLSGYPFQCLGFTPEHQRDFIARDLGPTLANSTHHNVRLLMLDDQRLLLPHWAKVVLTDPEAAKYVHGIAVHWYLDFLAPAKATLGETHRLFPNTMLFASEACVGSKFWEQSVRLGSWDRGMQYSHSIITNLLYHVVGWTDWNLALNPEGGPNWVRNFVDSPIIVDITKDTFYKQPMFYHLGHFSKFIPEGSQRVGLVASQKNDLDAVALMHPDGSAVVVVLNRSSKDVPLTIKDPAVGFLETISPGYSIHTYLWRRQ

Regarding `COC(=O)[C@@H]1[C@@H]2C[C@H]3c4[nH]c5ccccc5c4CCN3C[C@@H]2CC[C@@H]1OS(=O)(=O)O`, the Potency is over 11.4 µM in assay [1], over 46 µM in [6] and over 9.22 µM in assay [7]. For the same compound, the results for the activity change, negative = inhibition in assay [2], in [3] and in [4] were 1.46%, -10.3% [at 2.29 µM] and 3.3%, respectively. Further, the activity, negative = inhibition in assay [5] was 12.7%. In addition, the Potency entry in [8] and in assay [9] was “inactive” in each case.
In the case of `O=C(O)[C@@H]1CCCN1Cc1c[nH]c2ccccc12`, the Potency in [1] was over 11.4 µM; in [6], over 46 µM; in [7], over 9.22 µM. Moreover, the results for the activity change, negative = inhibition in assay [2] and in [4] were 6.54% and 6.95%, respectively. Besides, the Potency entry in [3], in assay [8] and in assay [9] was “inactive” throughout. The activity, negative = inhibition in assay [5] is 3.95%.
In the case of `CC1(CCC(=O)OC2CCCCC2)OCCO1`, the values for the Potency in assay [1], in [6] and in assay [7] were over 11.4 µM, over 46 µM and over 9.22 µM, respectively. In addition, the figures for the activity change, negative = inhibition in [2] and in [4] were 4.96% and 19.8%, respectively. Moreover, the Potency entry in [3], in assay [8] and in assay [9] was “inactive” throughout. For the same compound, the activity, negative = inhibition in assay [5] is 4.55%.
For the compound `C[C@@H]1C[C@H](C)CN(S(=O)(=O)c2cc(Cl)c(Oc3ccc([N+](=O)[O-])cc3Cl)c(Cl)c2)C1`, the Potency in assay [1] was over 11.4 µM; in assay [6], over 46 µM; in assay [7], over 9.22 µM. Moreover, the activity change, negative = inhibition was 16.4% in [2] and -22.6% in assay [4]. The Potency entry in [3], in assay [8] and in [9] was “inactive” in each case. Besides, the activity, negative = inhibition in assay [5] was 20.1%.
`NC[C@H]1O[C@H](n2cnc3c(N)ncnc32)C[C@@H]1O`: the Potency in [1] was over 11.4 µM; in [6], over 46 µM; in assay [7] it was over 9.22 µM. Also, the figures for the activity change, negative = inhibition in assay [2] and in assay [4] were -8.42% and 7.55%, respectively. In addition, the Potency entry in assay [3], in assay [8] and in [9] was “inactive” each time. Also, the activity, negative = inhibition in assay [5] is 9.05%.
`CCn1c(CCCc2nc3c([nH]2)c(=O)n(C)c(=O)n3C)nc2c1c(=O)n(C)c(=O)n2C`: the Potency in assay [1] is over 11.4 µM; in assay [6], over 46 µM; in [7], over 9.22 µM. In addition, the activity change, negative = inhibition was -3.01% in [2], -16.7% [at 2.29 µM] in [3] and 6.75% in assay [4]. Besides, the activity, negative = inhibition in assay [5] is 1.77%. For the same compound, the Potency result in assay [8] and in assay [9] was “inactive” throughout.
On to `CN(C)CCn1c(CO)nc2c1c(=O)n(C)c(=O)n2C`, for which the figures for the Potency in assay [1], in assay [6] and in [7] were over 11.4 µM, over 46 µM and over 9.22 µM, respectively. The activity change, negative = inhibition is 1.13% in [2] and 1.85% in assay [4]. The Potency entry in assay [3], in [8] and in assay [9] was “inactive” each time. In addition, the activity, negative = inhibition in assay [5] is 6.5%.
Take `O=C(O)[C@H]([C@H]1NCCS1)N1C(=O)c2ccccc2C1=O`: the Potency is over 11.4 µM in assay [1], 5.01 µM (active) in assay [3], over 46 µM in [6] and over 9.22 µM in assay [7]. Besides, the activity change, negative = inhibition in assay [2] is 20.1%; in [4], 8.05%. Moreover, in [5], the activity, negative = inhibition is 3.15%. For the same compound, the Potency result in assay [8] and in assay [9] was “inactive” throughout.
`O=C(CCN1CCOCC1)Nc1ccc(F)cc1F`: the Potency in assay [1] is over 11.4 µM; in assay [6], over 46 µM; in assay [7] it was over 9.22 µM. Besides, the activity change, negative = inhibition was -2.63% in assay [2] and 13.2% in assay [4]. Besides, the Potency result in assay [3], in assay [8] and in assay [9] was “inactive” in each case. In addition, the activity, negative = inhibition in [5] is 8.47%.
As to `CSc1ncnc2c1ncn2[C@@H]1O[C@@H](CO)[C@H](O)O[C@@H]1O`, the values for the Potency in [1], in assay [6] and in assay [7] were over 11.4 µM, over 46 µM and over 9.22 µM, respectively. Further, the activity change, negative = inhibition is -6.79% in assay [2], -5.2% [at 2.29 µM] in assay [3] and 22.2% in assay [4]. For the same compound, the activity, negative = inhibition in assay [5] was 22.9%. For the same compound, the Potency entry in assay [8] and in assay [9] was “inactive” throughout.
For the compound `CN(CC(=O)O)CC(=O)O`, the Potency in assay [1] was over 11.4 µM; in assay [6], over 46 µM; in assay [7], over 9.22 µM. The figures for the activity change, negative = inhibition in assay [2], in assay [3] and in [4] were -6.97%, -5.9% [at 2.29 µM] and 11.1%, respectively. Besides, the activity, negative = inhibition in [5] was 2.4%. Further, the Potency result in assay [8] and in [9] was “inactive” each time.
Consider `NS(=O)(=O)c1ccc(N=Nc2ccc[nH]c2=O)cc1`, for which the Potency in [1] was 3.95 µM (active); in assay [3], 0.501 µM (active); in [6], over 46 µM; in assay [7], over 9.22 µM. Further, the activity change, negative = inhibition was -1.61% in assay [2] and -25.2% in assay [4]. Moreover, the activity, negative = inhibition in assay [5] was -6.14%. Besides, the Potency result in assay [8] and in [9] was “inactive” in each case.
On to `NC([N-]/N=C/c1ccccn1)=[S]=[Fe].O=S(=O)(O)O`, for which the Potency in assay [1] is over 11.4 µM; in assay [6] it was over 46 µM; in assay [7] it was over 9.22 µM. In addition, the activity change, negative = inhibition was 8.56% in assay [2], 15.8% [at 2.29 µM] in [3] and -1.69% in assay [4]. Moreover, the activity, negative = inhibition in [5] is -13.8%. Moreover, the Potency entry in assay [8] and in assay [9] was “inactive” throughout.
With `O=C(O)c1ccccc1CN1CCC[C@@H](C(=O)O)C1`, the figures for the Potency in assay [1], in [6] and in assay [7] were over 11.4 µM, over 46 µM and over 9.22 µM, respectively. In addition, the activity change, negative = inhibition in assay [2] is -3.95%; in assay [4], 12.7%. The Potency result in [3], in assay [8] and in [9] was “inactive” throughout. In assay [5], the activity, negative = inhibition was 8.09%.
Consider `O=C(O)c1ccc(OCc2ccccc2)c(Cl)c1`, for which the Potency is over 11.4 µM in assay [1], over 46 µM in assay [6] and over 9.22 µM in assay [7]. Moreover, the activity change, negative = inhibition is -4.15% in [2], -3.2% [at 2.29 µM] in assay [3] and 2.05% in assay [4]. In addition, in assay [5], the activity, negative = inhibition was 6.68%. For the same compound, the Potency entry in [8] and in [9] was “inactive” each time.
